In PubChem BioAssay (EPA / NIEHS):
Where “and” joins values, the source holds several entries; their conditions need not be identical. Identical values can stand only once. Where a structure was tested more than once in an assay, its records may differ in their call. Calls of active or inactive are those of the source. The calls were made as follows: active = hit-call score of the fitted dose curve at least 0.9, where 1 is the maximum; inactive = score below 0.9.

Key:
[1] = ATG_NFI_CIS: Attagene CIS-FACTORIAL HepG2 Assay for human Nuclear Factor I (NFI) (AID 2282989); conditions: HepG2 cis-regulatory reporter, NFI response element transcription; actives raise or lower the signal
How it was run: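 Reporter transcription driven by endogenous transcription factors in HepG2 cells; 24 h treatment. Quantitation by labelled RT-PCR fragments on capillary electrophoresis, gain- or loss-of-signal relative to DMSO.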

[2] = ATG_NRF2_ARE_CIS: Attagene CIS-FACTORIAL HepG2 Assay for human Nuclear Factor Erythroid 2 Related Factor 2 (NFR2) response to Antioxidant Response Elements (ARE) (AID 2282992); conditions: HepG2 Attagene ARE/NRF2 reporter, transcription factor activity; actives raise or lower the signal
How it was run: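 HepG2 cells transiently transfected with multiplexed cis-regulated reporter transcription units measure endogenous transcription factor activity. Reporter mRNA at 24 h is quantified by RT-PCR, fluorescent labelling and capillary electrophoresis, with bidirectional fitting relative to DMSO.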

[3] = ATG_Oct_MLP_CIS: Attagene CIS-FACTORIAL HepG2 Assay for human Octamer-Binding Transcription Factor (Oct) (AID 2282993); conditions: HepG2 Attagene cis-factorial Oct reporter, mRNA; actives raise or lower the signal
How it was run: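 Transfected HepG2 cells, 24 h treatment. Reporter mRNA quantified by RT-PCR–capillary electrophoresis; bidirectional fitting against DMSO.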

[4] = BSK_3C_TissueFactor: BioMAP Diversity Plus: 3C Assay for Tissue Factor Biomarker Activity (AID 2282997); conditions: BioMAP 3C HUVEC, tissue factor biomarker readout; actives raise or lower the signal
How it was run: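 ELISA read-out of Tissue Factor levels on human umbilical vein endothelium collected 24 h after chemical dosing. Gain or loss of signal was fitted relative to DMSO.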

[5] = BSK_3C_uPAR: BioMAP Diversity Plus: 3C Assay for Urokinase-type plasminogen activator receptor (uPAR) Biomarker Activity (AID 2282998); conditions: BioMAP 3C HUVEC, uPAR biomarker ELISA; actives raise or lower the signal
How it was run: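 Readout: ELISA for surface uPAR. System: human umbilical vein endothelial primary cells, 24 h after chemical exposure. Analysis: bidirectional fit, DMSO baseline.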

[6] = BSK_3C_VCAM1: BioMAP Diversity Plus: 3C Assay for Vascular cell adhesion molecule 1 (VCAM1) Biomarker Activity (AID 2282999); conditions: BioMAP 3C HUVEC, VCAM1 ELISA, cytokine-stimulated; actives raise or lower the signal
How it was run: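 Human umbilical vein endothelial cells were dosed with compound for 24 h, after which cell-surface VCAM-1 was quantified by ELISA. Bidirectional curve fitting used DMSO as negative control and activity baseline.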

[7] = BSK_4H_Eotaxin3: BioMAP Diversity Plus: 4H Assay for Eotaxin 3 Biomarker Activity (AID 2283000); conditions: primary human endothelial cells (HUVEC); actives raise or lower the signal
How it was run: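 Chemicals were added to human umbilical vein endothelium cultures, and Eotaxin-3 was quantified by ELISA at 24 h. Values were derived by bidirectional fitting with DMSO serving as negative control and activity baseline.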

[8] = target: Myc proto-oncogene protein (Homo sapiens) (UniProt P01106); assay: ATG_Myc_CIS: Attagene CIS-FACTORIAL HepG2 Assay for human Myelocytomatosis (Myc) Proto-Oncogene Transcription Factor (AID 2282990); conditions: HepG2, Attagene cis-reporter transcription factor activity; actives raise or lower the signal
Myc proto-oncogene protein (Homo sapiens), sequence (P01106 whole entry, looked up): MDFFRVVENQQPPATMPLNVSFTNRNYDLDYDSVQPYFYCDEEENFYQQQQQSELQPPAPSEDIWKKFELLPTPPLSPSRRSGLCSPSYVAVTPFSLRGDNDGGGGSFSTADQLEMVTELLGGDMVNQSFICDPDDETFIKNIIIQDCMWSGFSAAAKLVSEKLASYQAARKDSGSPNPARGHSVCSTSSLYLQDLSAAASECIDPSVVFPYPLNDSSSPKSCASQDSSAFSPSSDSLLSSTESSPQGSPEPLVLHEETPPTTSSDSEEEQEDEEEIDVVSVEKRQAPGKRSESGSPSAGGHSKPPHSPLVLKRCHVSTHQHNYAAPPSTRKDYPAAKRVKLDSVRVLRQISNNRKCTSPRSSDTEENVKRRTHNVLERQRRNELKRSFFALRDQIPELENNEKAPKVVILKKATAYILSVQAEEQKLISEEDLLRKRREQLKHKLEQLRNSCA
How it was run: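 DMSO-normalised, bidirectionally fitted reporter mRNA signal. HepG2 cells transfected with cis reporter constructs, treated 24 h; transcripts detected by RT-PCR, 6-FAM primer extension and CE.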

[9] = ATG_NF_kB_CIS: Attagene CIS-FACTORIAL HepG2 Assay for human Nuclear Factor Kappa B (NF-kB) (AID 2282991); conditions: HepG2 Attagene cis-factorial NF-kB reporter mRNA; actives raise or lower the signal
How it was run: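 Fluorescence of labelled RT-PCR products separated by capillary electrophoresis gives reporter mRNA levels from transfected HepG2 cells exposed 24 h; values are fitted in both directions relative to DMSO.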

[10] = target: Cellular tumor antigen p53 (Homo sapiens) (UniProt P04637); assay: ATG_p53_CIS: Attagene CIS-FACTORIAL HepG2 Assay for human p53 Transcription Factor (AID 2282994); conditions: HepG2 p53 cis-element reporter, Attagene mRNA; actives raise or lower the signal
Cellular tumor antigen p53 (Homo sapiens), sequence (P04637 whole entry, looked up): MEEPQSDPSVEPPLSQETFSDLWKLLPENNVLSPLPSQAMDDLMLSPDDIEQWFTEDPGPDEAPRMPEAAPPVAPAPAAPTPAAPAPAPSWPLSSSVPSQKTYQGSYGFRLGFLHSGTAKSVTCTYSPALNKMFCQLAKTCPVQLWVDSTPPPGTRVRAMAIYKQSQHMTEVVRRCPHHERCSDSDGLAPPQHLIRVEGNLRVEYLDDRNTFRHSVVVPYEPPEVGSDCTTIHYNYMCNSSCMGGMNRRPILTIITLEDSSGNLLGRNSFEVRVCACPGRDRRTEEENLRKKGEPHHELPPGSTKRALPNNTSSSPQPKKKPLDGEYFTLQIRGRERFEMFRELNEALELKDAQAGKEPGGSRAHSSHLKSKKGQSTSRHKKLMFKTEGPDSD
How it was run: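 HepG2 cells transiently transfected with multiplexed cis-regulated reporter transcription units read endogenous TF activity. After 24 h compound exposure, reporter mRNA was quantified by RT-PCR, fluorescent labelling, HpaI digestion and capillary electrophoresis; bidirectional fits versus DMSO baseline.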

Measured: AC50

CCNS(=O)(=O)C(F)(F)C(F)(F)C(F)(F)C(F)(F)C(F)(F)C(F)(F)C(F)(F)C(F)(F)F
active: [1] 117 µM and 61.4 µM | [2] 25.7 µM and 41.5 µM and 13.3 µM | [3] 96.5 µM | [5] 19.6 µM | [6] 14.8 µM | [7] 22.4 µM and 17 µM
inactive: [1] | [3] | [4] | [5] | [6] | [7]

CC(C)(C)OOC(=O)c1ccccc1
active: [2] 79.5 µM | [10] 136 µM
not listed: [7]
inactive: all other assays above

CCC(C)c1ccc(O)cc1 (stereo unspecified)
active: [9] 100 µM | [2] 67.3 µM | [3] 67.9 µM
not listed: [7]
inactive: all other assays above

C[C@]12C=CC3=C4CCC(=O)C=C4CC[C@H]3[C@@H]1CC[C@@H]2O
active: [1] 11.9 µM | [9] 19.8 µM and 70.6 µM and 40.3 µM | [2] 17.5 µM and 11.3 µM | [5] 7.23 µM | [6] 9.42 µM
inactive: [1] | [8] | [9] | [2] | [4] | [7]

ClCCOCCCl
not listed: [3]
inactive: all other assays above

Cc1ccc(N=C=O)cc1N=C=O
inactive: all assays above

Oc1ccc2ccc3cccc4ccc1c2c34
active: [4] 32.6 µM | [5] 22.3 µM | [6] 35.4 µM
not listed: [3] | [7]
inactive: all other assays above

CN(C)c1ccc(C(=O)c2ccc(N(C)C)cc2)cc1
active: [5] 3.34 µM
inactive: all other assays above

Cc1cc(N=Nc2ccccc2C)ccc1N
active: [2] 7.21 µM | [3] 20.4 µM | [5] 10.4 µM
not listed: [7]
inactive: all other assays above

Cn1cc(-c2ccccc2)c(=O)c(-c2cccc(C(F)(F)F)c2)c1
active: [9] 100 µM | [2] 44.2 µM
inactive: all other assays above

C=CCc1ccc2c(c1)OCO2
not listed: [7]
inactive: all other assays above

CCN(CC)CCO
not listed: [7]
inactive: all other assays above

CC(C)(OOC(C)(C)c1ccccc1)c1ccccc1
active: [1] 59.1 µM | [8] 77.6 µM | [2] 29.1 µM | [3] 59.6 µM | [4] 29 µM | [5] 33.7 µM | [6] 27.7 µM | [7] 29.9 µM
inactive: [9] | [10]

CCN(CC)N=O
inactive: all assays above

CC(C)(C)C(O)(CCc1ccc(Cl)cc1)Cn1cncn1 (stereo unspecified)
active: [2] 88.8 µM
not listed: [7]
inactive: all other assays above

Clc1ccc(C(c2ccc(Cl)cc2)C(Cl)Cl)cc1
inactive: [9] | [10]
active: [1] 60.5 µM | [8] 44.6 µM | [2] 51.1 µM | [3] 49.7 µM | [4] 32.2 µM | [5] 14.1 µM | [6] 31.4 µM | [7] 28.7 µM

COP(=S)(OC)SCN1C(=O)c2ccccc2C1=O
active: [4] 7.76 µM
not listed: [3]
inactive: all other assays above

COC(=O)c1ccccc1N
inactive: all assays above

c1ccc2c(c1)-c1cccc3cccc-2c13
active: [4] 0.669 µM
inactive: all other assays above

Nc1ccc(Cc2ccc(N)cc2)cc1
not listed: [3]
inactive: all other assays above

c1ccc2c(c1)oc1ccccc12
not listed: [3] | [7]
inactive: all other assays above

Nc1ccc(Cl)cc1N
active: [2] 5.68 µM | [3] 29.5 µM | [10] 8.6 µM | [6] 4.34 µM
not listed: [7]
inactive: all other assays above

c1ccc(N=Nc2ccccc2)cc1
active: [2] 61.2 µM
not listed: [7]
inactive: all other assays above

CCCCCOC(=O)c1ccccc1C(=O)OCCCCC
active: [2] 56.4 µM | [6] 20 µM
not listed: [3] | [7]
inactive: all other assays above

CC(C)(O)c1cnn2c(-c3ccc(F)c(-c4c(F)cccc4C#N)c3)cnc2n1
inactive: [1] | [8] | [9] | [3]
active: [2] 19.8 µM | [10] 8.54 µM | [4] 28.2 µM | [5] 31.3 µM | [6] 35.3 µM

Oc1ccccc1Cl
active: [2] 52 µM
not listed: [3]
inactive: all other assays above

CCC[CH2][Sn]([Cl])([CH2]CCC)[CH2]CCC
inactive: [1] | [8] | [3]
active: [9] 0.601 µM | [2] 0.281 µM | [10] 0.771 µM | [4] 0.148 µM | [5] 0.148 µM | [6] 0.148 µM | [7] 0.148 µM

Nc1cc(Cl)cc(C(=O)O)c1Cl
not listed: [9]
inactive: all other assays above

O=P(OCCCl)(OCCCl)OCCCl
not listed: [3] | [7] | [9]
inactive: all other assays above

COc1cc(C=O)cc2c1[C@H](COC(N)=O)[C@]1(OC(C)=O)ON2C[C@H]2[C@@H]1N2C(C)=O
active: [1] 52 µM | [8] 7.48 µM | [2] 17 µM | [10] 5.95 µM | [4] 6.64 µM | [5] 11.6 µM | [6] 22.1 µM | [7] 6.01 µM

O=[N+]([O-])c1ccc(Oc2ccc(Cl)cc2Cl)cc1
active: [5] 9.38 µM | [7] 33.6 µM
not listed: [8]
inactive: all other assays above

[O-][Cl+]O
not listed: [3]
inactive: all other assays above

ClC1=C(Cl)[C@]2(Cl)[C@H]3[C@H]([C@@H]4C=C[C@H]3C4)[C@@]1(Cl)C2(Cl)Cl
active: [2] 50.5 µM | [3] 25.1 µM | [4] 28.5 µM | [5] 16.1 µM | [6] 28.7 µM
inactive: [1] | [8] | [10]

CCCCOC(=O)c1ccccc1C(=O)OCc1ccccc1
active: [2] 48.3 µM
not listed: [3]
inactive: all other assays above

Clc1ccc(C(c2ccc(Cl)cc2)C(Cl)(Cl)Cl)cc1
active: [1] 42.1 µM | [2] 36.4 µM | [4] 27.7 µM | [5] 15.2 µM | [6] 27.5 µM | [7] 30.1 µM
inactive: [9] | [3] | [10]

N#CC(Br)Br
active: [2] 74.8 µM
not listed: [3] | [7] | [10]
inactive: all other assays above

CN(C)c1ccccc1
not listed: [7] | [9]
inactive: all other assays above

CCCCCCCCn1sccc1=O
inactive: [2]
active: [1] 17.2 µM | [9] 21.1 µM | [3] 15.9 µM | [10] 19.9 µM | [4] 11.7 µM | [5] 15.3 µM | [6] 9.3 µM | [7] 9.13 µM
